Bioassay records (PubChem BioAssay)
CYP2C19 inhib = human CYP2C19 inhibition; P33261; CYP2C19 Supersomes, luciferin-H EGE luminescence, 30 min; inhibition, % at 5 µM; hit rate 21% among 96,000; AID 778;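 active = CYP2C19 inhibition above a set limit at 5 µM in the primary screen, cut at about 50% in these data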;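 note: plate controls were negative control wells for no effect and 2.5 mM tranylcypromine positive control for full effect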
sEH activator = soluble epoxide hydrolase (human) activation; purified human sEH enzymatic activity, activator screen; activation, % at 2 µM; hit rate 0.04% among 91,000; in the data active = activation above about 37%
Target sequence (P34913 whole entry, looked up): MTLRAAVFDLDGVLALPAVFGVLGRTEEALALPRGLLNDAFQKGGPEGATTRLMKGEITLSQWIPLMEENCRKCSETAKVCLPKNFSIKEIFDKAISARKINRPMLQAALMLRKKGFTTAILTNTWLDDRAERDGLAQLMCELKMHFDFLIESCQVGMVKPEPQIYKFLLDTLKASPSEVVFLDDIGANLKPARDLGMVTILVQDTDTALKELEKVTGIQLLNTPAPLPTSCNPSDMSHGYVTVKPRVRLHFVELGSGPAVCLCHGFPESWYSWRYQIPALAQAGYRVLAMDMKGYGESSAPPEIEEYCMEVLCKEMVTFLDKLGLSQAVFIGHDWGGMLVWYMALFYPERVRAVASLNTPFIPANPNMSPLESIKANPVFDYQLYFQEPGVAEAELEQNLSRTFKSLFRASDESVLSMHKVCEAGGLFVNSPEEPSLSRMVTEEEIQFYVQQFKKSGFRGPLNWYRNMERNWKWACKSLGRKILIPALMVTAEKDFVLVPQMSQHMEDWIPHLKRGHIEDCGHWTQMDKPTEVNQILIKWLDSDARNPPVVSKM
CYP2C9 act = CYP2C9 (human) activation; P11712; hit rate 1.4% among 96,000; recombinant CYP2C9, luciferin-H conversion, luminescence; active compounds read high; factor 1 = untreated enzyme, 0 = blocked; AID 1024; activation factor at 5 µM;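 active = activation factor of 2 or more for CYP2C9 at a 5 µM dose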;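 note: 0 = sulfaphenazole-blocked wells and 1 = vehicle-only wells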
CYP2C19 act = cytochrome P450 2C19 (human) activation; activation factor at 5 µM; recombinant CYP2C19, luciferin-H EGE luminescence; active compounds read high; 0 = fully inhibited enzyme, 1 = untreated enzyme; AID 1025; 96,000 tested, under 10 active;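 active = activation factor of at least 2 at 5 µM in the primary screen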;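 note: 0 = wells with 2.5 mM tranylcypromine and 1 = vehicle-only wells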
CYP2C9 inhib = blocks human cytochrome P450 2C9; P11712; CYP2C9 Supersomes, luciferin-H conversion, luminescence; inhibition, % at 5 µM; hit rate 20% among 96,000; AID 777;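 active = blocking of liver enzyme CYP2C9 beyond about 50% at 5 µM, limit read from the data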
sEH inhibitor = blocks human soluble epoxide hydrolase activity; inhibition, % at 2 µM; P34913; recombinant human sEH enzymatic activity assay; hit rate 0.34% among 91,000; in the data active = inhibition above about 80%
Starred values were filed as active, the others as inactive; x = not tested or not shown. Shown are actives, neighbours in structure and some others; about 27% of the full set was active somewhere.

SMILES	CYP2C19 inhib	sEH activator	CYP2C9 act	CYP2C19 act	CYP2C9 inhib	sEH inhibitor
Nc1ccc(N2CCN(C(=O)c3cccs3)CC2)cc1	97*	5	0.3	0	71*	-7
Cc1ccc(CCN2CC(C(=O)NCCCOC(C)C)CC2=O)cc1 (stereo not drawn)	-6	-8	1	1.1	2	10
Clc1ccc(OCCCNCc2ccccc2)c(Br)c1	63*	-5	1	0.4	2	3
O=C(CSc1ccc2nnc(-c3ccc(Cl)cc3)n2n1)N1CCc2ccccc21	-13	2	0.1	1.1	85*	-3
Cc1noc(C)c1Cc1c(Cl)cccc1Cl	47	-13	0.9	0.5	5	12
Cc1ccccc1S(=O)(=O)Nc1cccnc1	x	1	x	x	x	4
O=C1C2C3c4ccccc4C(c4ccccc43)[C@@H]2c2nc3ccccc3n21 (stereo partly drawn)	5	-11	0.8	0.9	15	13
Cc1nc(CSc2ccc(Cl)cc2)cc(NCc2ccccc2)n1	85*	6	0.1	0.2	91*	-7
CCCNc1nc2c(c(=O)n(C)c(=O)n2C)n1CCC(C)C	6	8	0.5	0.9	48	-10
Cc1cc(C)cc(N(CC(=O)NC2CCC(C)CC2)S(=O)(=O)c2c(C)noc2C)c1 (stereo not drawn)	5	x	0.9	1	12	x
c1ccc(-c2nc3c(ccc4ccccc43)[nH]2)nc1	x	4	x	x	x	-1
C/C(=N/OCC(=O)Nc1ccc(C)cc1C)c1cccs1	93*	-23	0	0.1	98*	25
COc1ccc(C(=O)NC2CCN(C(=S)Nc3cccc(C)c3C)CC2)cc1	-8	-2	1.1	1.1	-13	1
O=C(NCc1ccccc1)N1CCn2c(nc3ccccc32)C1	x	-7	x	x	x	6
C#CC(C)(CC)NC(=O)c1cc(OC)c(OC)c(OC)c1 (stereo not drawn)	-9	8	1.1	1.1	-12	-8
CCn1c(C)[n+](CCOCC[n+]2c(C)n(CC)c3cc(Cl)c(Cl)cc32)c2cc(Cl)c(Cl)cc21	-12	16	1.1	1.1	-8	-18
COc1cccc(Cn2cnc3c(NS(=O)(=O)c4cc(Cl)ccc4Cl)c(C)c(C)cc32)c1	14	-7	0.5	0.9	53*	9
Nn1c(SCC(=O)N2CCN(S(=O)(=O)c3ccc(Cl)cc3)CC2)nnc1-c1cccs1	36	8	0.5	0.6	50*	-8
CCc1c(C)nc2ncnn2c1N1CCCC(C(=O)NCCc2ccccc2)C1 (stereo not drawn)	-2	-72	0.6	1	35	73
c1ccc(-c2nc(Sc3ncnc4c3cnn4-c3ccccc3)n[nH]2)cc1	10	-11	0.7	0.9	32	11
COc1ccc(N/C=C2/CCCCC2=O)cc1	27	29	1	0.7	3	-31
CN1C=CC=C/C1=C1\SC(=S)N(c2ccccc2)C1=O	9	-6	1	0.9	2	4
COC(=O)c1ccc2c(=O)[nH]c(CN3c4ccccc4CC3C)nc2c1 (stereo not drawn)	22	-6	0.2	0.8	82*	8
CCCCCC(=O)Nc1ccc(N2CCN(C(=O)c3ccccc3)CC2)cc1	43	-75	0.5	0.6	54*	76
COc1cccc(C(=O)Nc2ccc(F)cc2F)c1	x	-1	x	x	x	1
CCc1nnc(NC(=O)CN2CCN(c3nc(-c4ccccc4)cs3)CC2)s1	49	-1	0.4	0.5	64*	5
O=C(N/N=C/c1ccc(O)cc1)c1ccc(COc2cc(Cl)ccc2Cl)o1	46	-54	0.7	0.5	29	54
CCn1c(SCC(=O)c2ccc(OC)cc2)nnc1C1CC1	55*	-1	1.1	0.5	-8	5
CC(C)C(=O)Nc1ccnc(-c2cccnc2)n1	76*	8	0.6	0.2	42	-6
COc1cccc(-c2nnc(SCC(=O)Nc3ccc4c(c3)OCCO4)n2Cc2ccco2)c1	40	-16	0.4	0.6	58*	18
